# Reference: PubChem BioAssay (NCATS)
# Several values for one entry are separate records, joined by “and”; a condition that tells them apart may be missing. Equal entries are not always repeated. A number with no mark means an inactive call. Records with an inconclusive call do not appear. Activity calls are given as the source filed them. Unless noted, the call rests on the fitted dose curve; in most records, active means well fitted curve in the direction sought with a large enough effect; inconclusive means small, poorly fitted or top-dose-only effect, or another doubt; inactive means no such curve, though single readings can be large; an effect the other way counts as inactive or inconclusive.
# What was measured:
# [1] = Drug repurposing screens with cells derived from glioblastoma tumor samples (AID 1345199); settings: GBM patient neurospheres viability, ATP luminescence, 48 h; for Potency: tumour line A; further: potency means the concentration at half of the fitted maximal effect; on activity, negative = cell killing: on the % scale 0 is the no-effect control and ±100 the full control effect; on all read-outs here: nearly all actives have a fitted effect of over 40% in size
# Method in brief: (§1)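 Four patient lines of CD133+ GBM neurospheres were screened at several concentrations; hits were retested in those lines plus three slower-growing GBM lines, using 48-hour treatment and ATP-based viability.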
# astro = control astrocytes; assay: as above; settings: viability, ATP luminescence, 48 h; series mostly up to 45.9 µM
# Method in brief: as §1
# [2] = biological target: Nuclear receptor subfamily 1 group I member 2 (Rattus norvegicus) (UniProt Q9R1A7); assay: qHTS assay for small molecule activators of the rat pregnane X receptor (rPXR) signaling pathway (AID 651751; call rule not given here; further: 0% is about no effect); settings: rPXR reporter cells, luciferase (One-Glo), 24 h
# [3] = qHTS assay for small molecule activators of the human pregnane X receptor (PXR) signaling pathway (AID 720659; call rule not given here; further: 0% is about no effect); settings: DPX-2 HepG2 CYP3A4-luciferase, 24 h; series mostly up to 92.3 µM
# [4] = qHTS assay to identify inhibitors of the type 1 interferon - major histocompatibility complex class I in skeletal muscle: Counter screen cell viability and HiBit confirmation (AID 1347412); settings: iHSKM muscle cells + IFN-b, HiBiT or CellTiter-Glo, 24 h; for activity change, negative = inhibition: at 45.9 µM (top of the series); further: potency means the concentration at half of the fitted maximal effect; on activity change, negative = inhibition: on the % scale 0 is the no-effect control and ±100 the full control effect; on all read-outs here: nearly all actives have a fitted effect of over 60% in size
# Method in brief: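 Duplicate plates, pinned identically: one read for HiBiT-tagged endogenous HLA-B luminescence, the other for ATP-content viability via CellTiter Glo. Cells were genome-engineered human myoblasts given 4 ng/ml IFN-b; compounds 12-pt, 1:3 from 46 uM final; 24 hr exposure.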
# [5] = at 45.9 µM (top of the series), tumour line B
# [6] = at 46.1 µM (top of the series), tumour line C
# [7] = at 45.9 µM (top of the series), tumour line D
# Chain of Nuclear receptor subfamily 1 group I member 2 (Rattus norvegicus) (Q9R1A7 whole entry, looked up): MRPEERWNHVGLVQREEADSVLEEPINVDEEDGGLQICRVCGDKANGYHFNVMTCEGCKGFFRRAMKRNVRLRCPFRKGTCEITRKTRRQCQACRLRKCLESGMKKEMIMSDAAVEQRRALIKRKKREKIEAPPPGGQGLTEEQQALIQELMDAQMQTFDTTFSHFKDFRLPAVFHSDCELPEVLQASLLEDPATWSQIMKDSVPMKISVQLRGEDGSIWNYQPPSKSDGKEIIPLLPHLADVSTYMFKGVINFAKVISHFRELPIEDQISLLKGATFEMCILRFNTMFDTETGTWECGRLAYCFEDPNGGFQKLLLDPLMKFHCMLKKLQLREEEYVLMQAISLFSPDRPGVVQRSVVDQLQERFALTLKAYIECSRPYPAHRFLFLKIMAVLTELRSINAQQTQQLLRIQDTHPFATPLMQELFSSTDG
smiles,measurement,setting,value
COc1cc2[nH]c(C)c(CCN3CCN(c4ccccc4)CC3)c2cc1OC,"activity, negative = cell killing",[1]; [5],-18.7%
same,"activity, negative = cell killing",[1]; [6],-15.6%
same,Potency,[1],15.8 µM (active)
same,Potency,astro,inactive
CC[C@H]1OC(=O)[C@H](C)[C@@H](O[C@H]2C[C@@](C)(OC)[C@@H](O)[C@H](C)O2)[C@H](C)[C@@H](O[C@@H]2O[C@H](C)C[C@H](N(C)C)[C@H]2O)[C@](C)(O)C[C@@H](C)[C@@H]2N[C@@H](COCCOC)O[C@@H]([C@H]2C)[C@]1(C)O,"activity, negative = cell killing",[1]; [5],-7.98%
same,"activity, negative = cell killing",[1]; [6],-7.79%
same,Potency,[1],11.2 µM (active)
same,Potency,astro,inactive
CCOC(=O)COc1ccc2c(=O)cc(-c3ccccc3)oc2c1,"activity, negative = cell killing",[1]; [7],-18.4%
same,"activity, negative = cell killing",[1]; [6],-1.42% and -17.4%
same,Potency,astro,inactive
COC(C)=O,"activity, negative = cell killing",[1]; [5],-2.89%
same,"activity, negative = cell killing",[1]; [7],6.97%
same,"activity, negative = cell killing",[1]; [6],7.29%
same,Potency,astro,inactive
same,max response,[2],5.57%
same,outcome,[3],inactive
CON=C1C[C@]2(C[C@@H]3C[C@@H](C/C=C(\C)C[C@@H](C)/C=C/C=C4\CO[C@@H]5[C@H](O)C(C)=C[C@@H](C(=O)O3)[C@]45O)O2)O[C@H](/C(C)=C/C(C)C)[C@H]1C,Potency,astro,17.8 µM (active) and 20 µM (active)
NC(=O)c1cnc(N[C@@H]2CCCC[C@@H]2N)nc1Nc1cccc(-n2nccn2)c1,"activity change, negative = inhibition",[4]; Viability,-17.1%
COc1ccc(CNc2nc(N(CCO)CCO)nc3c2ncn3C(C)C)cc1,Potency,[4]; HiBiT,5.57 µM (active)
same,"activity change, negative = inhibition",[4]; Viability,13%
C[N+](C)(CCCCCC[N+](C)(C)C1c2ccccc2-c2ccccc21)C1c2ccccc2-c2ccccc21,Potency,astro,inactive
c1ccc2c(CCC3CCNCC3)c[nH]c2c1,Potency,astro,inactive
COC(=O)C[C@](O)(CCCC(C)(C)O)C(=O)O[C@@H]1C(OC)=CC23CCCN2CCc2cc4c(cc2[C@H]13)OCO4 (stereo not given in full),Potency,astro,1.12 µM (active)
NC(=O)c1ccccc1Nc1ccnc(Nc2cccc(O)c2)n1,Potency,[4]; HiBiT,4.97 µM (active)
CC(C)(C)CC(=O)OCC(=O)[C@@]12OC(C)(C)O[C@@H]1C[C@H]1[C@@H]3CCC4=CC(=O)C=C[C@]4(C)[C@@]3(F)[C@@H](O)C[C@@]12C,"activity, negative = cell killing",[1]; [5],-19.8%
same,"activity, negative = cell killing",[1]; [6],-0.929%
same,Potency,astro,inactive
O=C(O)c1ccccc1[O-].O=C(O)c1ccccc1[O-].[Zn+2],"activity, negative = cell killing",[1]; [5],-5.99%
same,"activity, negative = cell killing",[1]; [7],-6.7%
same,"activity, negative = cell killing",[1]; [6],-14.8%
same,Potency,astro,inactive
C[C@H](/C=C/[C@H](C)C(C)(C)O)[C@H]1CC[C@H]2/C(=C/C=C3C[C@@H](O)C[C@H](O)C3)CCC[C@]12C,Potency,astro,inactive
C=CCNC1=C2C[C@@H](C)C[C@H](OC)[C@H](O)[C@@H](C)/C=C(\C)[C@H](OC(N)=O)[C@@H](OC)/C=C\C=C(/C)C(=O)NC(=CC1=O)C2=O,Potency,astro,1.26 µM (active)
same,Potency,[4]; HiBiT,0.0701 µM (active)
COC(=O)Nc1cc(Nc2cc(NC3CC3)c3ncc(C#N)n3n2)c(Cl)c(N2CCN(C)CC2)c1,Potency,[4]; HiBiT,7.01 µM (active)
same,Potency,[4]; Viability,17.6 µM (active)
N#Cc1ccnc(Nc2cc(C3CCN(C4COC4)CC3)cc(N3CCC(F)(F)C3)n2)c1,Potency,[4]; HiBiT,3.52 µM (active)
NCCCNCCCCNC(=O)C(O)NC(=O)CCCCCCN=C(N)N (stereo not given),"activity, negative = cell killing",[1]; [5],-10.7%
same,"activity, negative = cell killing",[1]; [6],-21.3%
same,Potency,astro,inactive
COCCNCc1ccc(-c2cc3nccc(Oc4ccc(NC(=O)C5(C(=O)Nc6ccc(F)cc6)CC5)cc4F)c3s2)nc1,Potency,[4]; Viability,31.3 µM (active)
O=S(O)CO,"activity, negative = cell killing",[1]; [5],4.97%
same,"activity, negative = cell killing",[1]; [7],-2.6%
same,"activity, negative = cell killing",[1]; [6],-1.44%
same,Potency,astro,inactive
CCN(CC)c1ccc(C(=C2C=CC(=[N+](CC)CC)C=C2)c2ccccc2)cc1,Potency,astro,2 µM (active)
CC1=C(C(=O)OCCN(Cc2ccccc2)c2ccccc2)C(c2cccc([N+](=O)[O-])c2)C(P2(=O)OCC(C)(C)CO2)=C(C)N1 (stereo not given),"activity, negative = cell killing",[1]; [5],19%
same,Potency,astro,inactive
COc1ccc(CCNCC(O)COc2cccc(C)c2)cc1OC (stereo not given),"activity, negative = cell killing",[1]; [5],-28.4%
same,"activity, negative = cell killing",[1]; [6],-25.3%
same,Potency,[1],11.2 µM (active)
same,Potency,astro,inactive
CN=C(NC)NCc1ccccc1,"activity, negative = cell killing",[1]; [5],-3.78%
same,"activity, negative = cell killing",[1]; [7],7.26%
same,"activity, negative = cell killing",[1]; [6],-3.39%
same,Potency,astro,inactive
C[C@]12CC[C@@H]3c4ccc(OS(=O)(=O)O)cc4CC[C@H]3[C@@H]1CCC2=O,"activity, negative = cell killing",[1]; [5],-10.8%
same,"activity, negative = cell killing",[1]; [7],4.49%
same,"activity, negative = cell killing",[1]; [6],-5.66%
same,Potency,astro,inactive
Cc1ccc(/C(=C\CN2CCCC2)c2cccc(/C=C/C(=O)O)n2)cc1,"activity, negative = cell killing",[1]; [6],-12.4%
same,Potency,[1],35.5 µM (active)
same,Potency,astro,22.4 µM (active)
CCCCCCCC/C=C\CCCCCCCC(=O)OC[C@@H](O)[C@H]1OC[C@H](O)[C@H]1O,"activity, negative = cell killing",[1]; [5],-4.65%
same,"activity, negative = cell killing",[1]; [7],1.42%
same,Potency,astro,inactive
same,max response,[2],1.88%
same,outcome,[3],inactive
CCC(C)[C@H]1O[C@]2(C=C[C@@H]1C)C[C@@H]1C[C@@H](C/C=C(\C)[C@@H](O[C@H]3C[C@H](OC)[C@@H](O[C@H]4C[C@H](OC)[C@H](NC(C)=O)[C@H](C)O4)[C@H](C)O3)[C@@H](C)/C=C/C=C3\CO[C@@H]4[C@H](O)C(C)=C[C@@H](C(=O)O1)[C@]34O)O2 (stereo not given in full),Potency,astro,6.31 µM (active) and 20 µM (active)
COc1ccc(CNCC(O)COc2ccc3[nH]c(=O)ccc3c2)cc1OC (stereo not given),"activity, negative = cell killing",[1]; [5],-3.95%
same,"activity, negative = cell killing",[1]; [7],-26.6%
same,"activity, negative = cell killing",[1]; [6],15.6%
same,Potency,astro,inactive
CC(CC(c1ccccc1)c1ccccc1)NC(C)(C)C (stereo not given),Potency,astro,inactive
